Results from PubChem BioAssay AID1159580 (chemical genetic matrix, 2015).
“And” between values parts separate entries of the source, which are not always exact repeats. Identical values can stand only once. About 2,000 (36%) of roughly 5,500 compounds were called active. Roughly 18% stayed inconclusive and do not appear here. Cut-off read from the data, not from the text of the source: active = normalized growth mostly below about 0.91 (no sharp cut-off); inconclusive = no clear call, values can overlap the other calls; inactive = mostly above about 0.92. Some of the results follow.

Assay: chemical genetic growth profiling, strain panel (AID 1159580);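 note: tested at 20 µM; growth read once vehicle control cultures reached saturation at 30 °C; 1 = growth at the plate median or of vehicle wells; lower values mean less growth of the strain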
Settings: S. cerevisiae deletion strains, growth OD

Measured: normalized growth

CCOc1ccc(NC(C)=O)cc1
inactive: locus YAL013W, strain DEP1, hits give low values 1.02 | locus YAL021C, strain ccr4, hits give low values 1.01 | locus YAL026C, strain drs2, hits give low values 1.01 | locus YAL030W, strain snc1, hits give low values 1.02 | locus YBL061C, strain skt5, hits give low values 1.02 | locus YBR009C, strain hhf1, hits give low values 1.01 | locus YBR021W, strain FUR4, hits give low values 0.963 | locus YBR023C, strain chs3, hits give low values 1.01 | locus YBR171W, strain sec66, hits give low values 1.02 | locus YBR229C, strain ROT2, hits give low values 1 | locus YBR231C, strain swc5, hits give low values 1.02 | locus YBR279W, strain paf1, hits give low values 1.01 | locus YCL011C, strain gbp2, hits give low values 1.02 | locus YCL016C, strain dcc1, hits give low values 1.02 | locus YCL029C, strain bik1, hits give low values 0.989 | locus YCL061C, strain MRC1, hits give low values 1.01 | locus YCL069W, strain vba3, hits give low values 1.02 | locus YCR088W, strain abp1, hits give low values 1.02 | locus YDL005C, strain med2, hits give low values 1.02 | locus YDL035C, strain GPR1, hits give low values 0.997 | locus YDL040C, strain nat1, hits give low values 1.01 | locus YDL074C, strain BRE1, hits give low values 1.06 | locus YDL101C, strain DUN1, hits give low values 1.01 | locus YDL134C, strain PPH21, hits give low values 1 | locus YDL185W, strain tfp1, hits give low values 0.959 | locus YDL192W, strain arf1, hits give low values 0.991 | locus YDR001C, strain nth1, hits give low values 1.02 | locus YDR069C, strain doa4, hits give low values 1 | locus YDR101C, strain arx1, hits give low values 0.998 | locus YDR137W, strain rgp1, hits give low values 1.03 | locus YDR150W, strain NUM1, hits give low values 0.991 | locus YDR159W, strain sac3, hits give low values 1.01 | locus YDR162C, strain NBP2, hits give low values 1.01 | locus YDR195W, strain ref2 1.02 | locus YDR297W, strain sur2, hits give low values 1.02 | locus YDR318W, strain mcm21, hits give low values 0.997 | locus YDR334W, strain swr1, hits give low values 1.02 | locus YDR335W, strain msn5, hits give low values 1.02 | locus YDR388W, hits give low values 1 | locus YDR392W, strain spt3, hits give low values 0.953 | locus YDR502C, strain sam2, hits give low values 0.994 | locus YEL003W, strain gim4, hits give low values 1.02 | locus YEL037C, strain rad23, hits give low values 1.01 | locus YEL061C, strain CIN8 (second series), hits give low values 1.02 | locus YEL061C, strain CIN8, hits give low values 1.04 | locus YER015W, strain faa2, hits give low values 1.01 | locus YER016W, strain bim1, hits give low values 1 | locus YER110C, hits give low values 0.979 | locus YER111C, strain swi4, hits give low values 1.02 | locus YER155C, strain BEM2 (second series), hits give low values 1.02 | locus YER155C, strain BEM2, hits give low values 0.984 | locus YER167W, strain BCK2, hits give low values 0.979 | locus YFR010W, strain ubp6, hits give low values 1.02 | locus YGL078C, strain dbp3, hits give low values 0.985 | locus YGL086W, strain mad1, hits give low values 0.984 | locus YGL167C, strain pmr1, hits give low values 1.02 | locus YGL173C, strain kem1, hits give low values 1.01 | locus YGL227W, strain vid30, hits give low values 1 | locus YGL240W, strain doc1, hits give low values 1.02 | locus YGL248W, strain PDE1, hits give low values 1.01 | locus YGL253W, strain hxk2, hits give low values 1.01 | locus YGR078C, strain PAC10, hits give low values 1 | locus YGR135W, strain pre9, hits give low values 1 | locus YGR229C, strain SMI1, hits give low values 1.02 | locus YGR252W, strain gcn5, hits give low values 0.986 | locus YHR013C, strain ard1, hits give low values 1.06 | locus YHR027C, strain rpn1, hits give low values 1 | locus YHR030C, strain SLT2, hits give low values 0.984 and 1.02 | locus YHR079C, strain IRE1 (second series), hits give low values 0.995 | locus YHR079C, strain IRE1, hits give low values 1.03 | locus YHR094C, strain hxt1, hits give low values 0.975 | locus YHR129C, strain ARP1, hits give low values 1.01 | locus YHR142W, strain chs7, hits give low values 1.01 | locus YHR200W, strain rpn10, hits give low values 0.992 | locus YIL066C, strain RNR3, hits give low values 1 | locus YIL073C, strain SPO22, hits give low values 0.916 | locus YIL125W, strain kgd1, hits give low values 0.988 | locus YIR030C, strain dcg1, hits give low values 1 | locus YJL092W, strain hpr5, hits give low values 1.01 | locus YJL095W, strain BCK1 (second series), hits give low values 1.01 | locus YJL095W, strain BCK1, hits give low values 1.09 and 1.01 | locus YJL115W, strain asf1, hits give low values 1.01 | locus YJL129C, strain trk1, hits give low values 1.02 | locus YJL134W, strain LCB3, hits give low values 0.985 | locus YJL154C, strain vps35, hits give low values 1.01 | locus YJL164C, strain tpk1, hits give low values 1.02 | locus YJL166W, strain qcr8, hits give low values 1.02 | locus YJL168C, strain set2, hits give low values 0.986 | locus YJL187C, strain SWE1 (second series), hits give low values 0.996 | locus YJL187C, strain SWE1, hits give low values 1.02 | locus YJR043C, strain POL32, hits give low values 1.14 | locus YJR066W, strain TOR1, hits give low values 0.961
